Compound activity from PubChem BioAssay.
Rows were chosen to be rich in hits. Some 11% of all compounds tested hit in one or more screens of this group.
Luciferase inh: Firefly luciferase inhibition profiling of diverse chemical library using quantitative high-throughput screening; Luciferin 4-monooxygenase (Photinus pyralis), P08659; purified P. pyralis luciferase, luminescence, biochemical; Potency, µM (highest dose often 115 µM), actives largely listed as inhibitors; 76,000 compounds, 2.5% hits; note: nearly all actives have a fitted effect of over 65% in size
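Purified P. pyralis luciferase (10nM final) in 50mM Tris acetate pH 7.5, 10mM Mg acetate, 0.01% Tween-20, 0.05% BSA with 10uM D-luciferin and 10uM ATP. Compounds titrated qHTS. Luminescence imaged on CCD.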
3T3 cytotox: Cytotoxic Profiling in NIH 3T3 Cell Line of Diverse Libraries Using Quantitative High-Throughput Screening; NIH 3T3 viability, CellTiter-Glo ATP luminescence, 48-72 h; Potency, µM (titrated, usually from 96.7 µM), hits mostly inhibitors; 94,000 compounds, 4.3% hits; note: nearly all actives have a fitted effect of over 55% in size
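Cytotoxicity was measured by CellTiter-Glo ATP luminescence after 48 or 72 h compound exposure at 37 °C. Mouse NIH 3T3 fibroblasts were seeded at 400 cells/well and dosed by 23 nL pin transfer.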
HEK cytotox: Cytotoxic Profiling in HEK 293 Cell Line of Diverse Libraries Using Quantitative High-Throughput Screening; HEK 293 viability, ATP luminescence (CellTiter-Glo), 48-72 h; Potency, µM (doses to about 115 µM), actives largely listed as inhibitors; 94,000 compounds, 6.6% hits; note: nearly all actives have a fitted effect of over 60% in size
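Pintool-delivered compounds were incubated with HEK 293 cells (250 cells/well) at 37 degree Celsius for 48 or 72 hr. ATP-dependent luminescence (CellTiter-Glo) then reported remaining viable cells.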
hNpr1 antagonist: Natriuretic polypeptide receptor (hNpr1) antagonism - Primary qHTS | AID 1347048, 2019 | HEK293 hNpr1 GloSensor cGMP, ANP-stimulated luminescence | Atrial natriuretic peptide receptor 1 (Homo sapiens), P16066 | 76,000 compounds, 1.6% hits | Potency, µM (titrated, usually from 46.3 µM), usual class: inhibitors; calls by dose curve; note: nearly all actives have a fitted effect of over 60% in size
Target sequence (P16066 whole entry, looked up): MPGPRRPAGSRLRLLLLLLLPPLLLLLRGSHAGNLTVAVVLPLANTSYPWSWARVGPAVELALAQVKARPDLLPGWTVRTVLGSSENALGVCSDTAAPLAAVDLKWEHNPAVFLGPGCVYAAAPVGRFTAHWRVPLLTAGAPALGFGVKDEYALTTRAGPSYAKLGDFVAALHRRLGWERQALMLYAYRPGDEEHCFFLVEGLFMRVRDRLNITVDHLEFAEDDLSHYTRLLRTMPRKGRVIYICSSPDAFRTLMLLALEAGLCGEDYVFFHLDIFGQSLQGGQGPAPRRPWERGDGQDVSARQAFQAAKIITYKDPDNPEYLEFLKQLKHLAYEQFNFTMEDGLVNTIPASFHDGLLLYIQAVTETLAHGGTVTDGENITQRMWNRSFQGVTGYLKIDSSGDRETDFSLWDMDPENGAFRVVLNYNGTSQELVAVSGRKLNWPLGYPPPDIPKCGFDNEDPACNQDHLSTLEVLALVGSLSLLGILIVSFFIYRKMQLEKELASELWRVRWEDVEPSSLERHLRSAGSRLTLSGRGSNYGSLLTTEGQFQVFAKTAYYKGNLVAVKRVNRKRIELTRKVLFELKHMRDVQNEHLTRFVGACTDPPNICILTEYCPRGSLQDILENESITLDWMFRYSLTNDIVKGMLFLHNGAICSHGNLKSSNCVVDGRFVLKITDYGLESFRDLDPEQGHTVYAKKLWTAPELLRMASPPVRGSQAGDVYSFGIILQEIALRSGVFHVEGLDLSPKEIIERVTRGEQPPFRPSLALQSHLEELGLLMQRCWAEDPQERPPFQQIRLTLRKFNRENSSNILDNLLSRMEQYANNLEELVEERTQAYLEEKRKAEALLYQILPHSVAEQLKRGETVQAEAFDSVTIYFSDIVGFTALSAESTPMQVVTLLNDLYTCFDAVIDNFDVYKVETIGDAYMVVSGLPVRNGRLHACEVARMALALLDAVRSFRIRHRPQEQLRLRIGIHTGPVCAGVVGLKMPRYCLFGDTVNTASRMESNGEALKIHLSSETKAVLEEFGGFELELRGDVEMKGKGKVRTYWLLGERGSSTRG
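HEK293 cells stably expressing human Npr1 and cGMP GloSensor pGS-40F, loaded 2 h with 2% GloSensor reagent, given compound 30 min at room temperature. Luminescence read before and 20 min after 0.1 nM hNppA.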
Each line names hits and unclear results; the compound was inactive in the other large screens. Unless noted, calls come from the whole dose curve; as a rule, active = well fitted curve in the direction sought with a large enough effect; inconclusive = small, poorly fitted or top-dose-only effect, or another doubt; inactive = no such curve, though single readings can be large; an effect the other way counts as inactive or inconclusive.

O=C(NCCc1ccccc1)c1cc(-c2ccsc2)c2nncn2n1	3T3 cytotox inconclusive, HEK cytotox 39.8µM (no result: Luciferase inh, hNpr1 antagonist)
Cc1nn(-c2ccc(C(C)(C)C)cc2)c(C)c1[C@@H]1C=C[C@@H](NC(=O)CCC(=O)O)C1	Luciferase inh 20µM, HEK cytotox inconclusive
Cc1ccc(-c2ccccc2CN2CCN(C(=O)c3ccc(Cl)nc3)CC2)cc1Cl	3T3 cytotox 35µM, HEK cytotox inconclusive (no result: Luciferase inh, hNpr1 antagonist)
Cn1c([C@H]2CCN(Cc3cnc4ccccc4c3)C2)nc2ccccc21	3T3 cytotox inconclusive, HEK cytotox 71µM
CNC(=O)c1cccc(-c2cnc(Nc3ccc(F)c(Cl)c3)c3c2CCO3)c1	Luciferase inh 10µM, 3T3 cytotox inconclusive, HEK cytotox 28.2µM
COc1ccc(CN2C=C(C(=O)OCc3nc(-c4ccc(F)cc4)no3)C(C)=NS2(=O)=O)cc1	3T3 cytotox inconclusive, HEK cytotox inconclusive, hNpr1 antagonist inconclusive
COc1ccc(Nc2ccnc(N3CCN(C(=O)c4cccc(OC)c4)CC3)n2)cc1	3T3 cytotox 25µM, HEK cytotox 16µM (no result: Luciferase inh, hNpr1 antagonist)
COCCOC(=O)C1=C(C)N=C2SC=C(CC(=O)NCCc3ccccc3)N2C1c1ccccc1 (stereo not given)	3T3 cytotox inconclusive, HEK cytotox 50µM
COc1cccc(CN2Cc3cc(NC(=O)c4ccc(F)cc4F)ccc3OC(C)C2=O)c1OC (stereo not given)	3T3 cytotox inconclusive, HEK cytotox inconclusive
Cc1nc(CC2CCN(C(=O)c3cc4c(s3)CCC(C)C4)CC2)no1 (stereo not given)	Luciferase inh 39.8µM, 3T3 cytotox inconclusive, HEK cytotox inconclusive
CCOC(=O)[C@H]1C[C@]2(CCCCN(CCOC(C)=O)C2=O)N(C(=O)c2ccno2)[C@H]1c1ccccc1	3T3 cytotox inconclusive (no result: Luciferase inh, hNpr1 antagonist)
CC1=C[C@@H](CN(C)CCc2ccccn2)[C@H](C(C)C)C[C@H]1Cc1nnc(-c2ccccc2)o1	3T3 cytotox inconclusive, HEK cytotox inconclusive
CNC(=O)[C@H]1C[C@H](Oc2cccnc2)CN1C(=O)NCc1ccc(F)cc1	none
COc1ccc2[nH]cc(CCNC(=O)C3CC(=O)N(c4n[nH]c5cccc(F)c45)C3)c2c1 (stereo not given)	HEK cytotox inconclusive
O=C(c1ccc(Cl)cc1)N1CCNc2cnc(Nc3cccc(C(F)(F)F)c3)nc2C1	3T3 cytotox 22.4µM, HEK cytotox 31.6µM, hNpr1 antagonist inconclusive
COc1ccc(-c2nc3c(c(=O)[nH]2)CCN(S(=O)(=O)c2cccc4cccnc24)C3)cc1	none
CC(C)(C)CC(=O)Nc1ccc([C@@H](O)[C@H]2COCC(=O)N2Cc2ccccc2F)cc1	HEK cytotox inconclusive
COCCCNc1ccc2nnc(-c3ccc(C)cn3)n2n1	3T3 cytotox 89µM
COc1cccc(CN2CCNc3cnc(Nc4ccccc4)cc3C2)c1	3T3 cytotox inconclusive, HEK cytotox 89µM, hNpr1 antagonist inconclusive
O=C(C1CCCC1)N1CCc2nc(-c3ccc(Cl)cc3)nc(-c3ccccc3)c2C1	Luciferase inh inconclusive, 3T3 cytotox inconclusive, HEK cytotox 18µM
COc1ccc(CN2CC[C@H](c3nc4ccc(OC)cc4[nH]3)C2)cc1	Luciferase inh inconclusive, 3T3 cytotox inconclusive, HEK cytotox inconclusive
COc1cccc(C(=O)Nc2ccc3c(c2)CN(Cc2cccc(OC)c2OC)C(=O)CO3)c1	Luciferase inh inconclusive, HEK cytotox 45µM
Cc1ccc(C(=O)N2CCC3(CC2)CC(CO)N(C(=O)c2ccccc2)C3)s1 (stereo not given)	none (no result: Luciferase inh, hNpr1 antagonist)
COCCN1C(=O)CS(=O)(=O)C12CCN(C(=O)c1ccc(Cl)cc1)CC2	none
Cc1nn2c(c1-c1ccccc1-c1ccccc1)N(C(=O)COc1ccccc1)CCC2	3T3 cytotox inconclusive, HEK cytotox inconclusive
O=C(NCc1ccccc1F)C1CCCCN1Cc1ccc(-c2ccsc2)cc1 (stereo not given)	3T3 cytotox 31.6µM, HEK cytotox inconclusive (no result: Luciferase inh, hNpr1 antagonist)
COc1ccc(-c2cc(N3CCC(NC(=O)c4cc(OC)c(OC)c(OC)c4)C3)n[nH]2)cc1 (stereo not given)	HEK cytotox inconclusive
Cc1ccc(Cn2c(C3CCN(C(=O)Cc4cccc(F)c4)CC3)n[nH]c2=O)cc1	none
COc1cc(C)ccc1OCC(=O)c1ccc2c(c1)N(CC(=O)N1CCCC1)C(=O)CO2	HEK cytotox inconclusive
COc1ccc(CN2C=C(C(=O)OCc3nc(Cc4cccc(C)c4)no3)C(C)=NS2(=O)=O)cc1	none
Cc1cccc(OCC(=O)c2ccc3c(c2)N(C(C)C(=O)N2CCCC2)C(=O)CO3)c1C (stereo not given)	Luciferase inh inconclusive, HEK cytotox 44.7µM
COc1cccc(-c2ncc3c(n2)OCCN(c2ccccc2)C3=O)c1OC	Luciferase inh inconclusive, 3T3 cytotox 79.4µM, HEK cytotox inconclusive
Cc1ccc(C(=O)N2CCN(C(=O)c3nc4cccnc4n(C4CC4)c3=O)CC2)cc1	none (no result: Luciferase inh, hNpr1 antagonist)
CSCCC(=O)N1CCc2[nH]nc(-c3ccc(C(F)(F)F)cc3)c2C1	Luciferase inh inconclusive, 3T3 cytotox inconclusive, HEK cytotox inconclusive
COc1ccc(C(=O)N[C@@H]2CN(Cc3ccccc3)C[C@H]2CN(C)C)cn1	3T3 cytotox 31.6µM, HEK cytotox inconclusive (no result: Luciferase inh, hNpr1 antagonist)
CC1=C(C(=O)Nc2ccccc2)C(c2cc(C)ccc2C)N2C(CC(=O)N3CCCC3)=CSC2=N1 (stereo not given)	3T3 cytotox inconclusive, HEK cytotox 32µM, hNpr1 antagonist inconclusive
CCCC(C)N1CC2(CCN(Cc3nnc(-c4ccccc4)o3)CC2)OC1=O (stereo not given)	3T3 cytotox inconclusive
COc1ccccc1-c1cc2c(ccn2C)c(C(=O)NCC2CCN(C)C(=O)C2)n1 (stereo not given)	3T3 cytotox 79.4µM
O=C(NC1CC1)c1ccc(-c2ccc(N3CCCCC3)nc2)cc1	none
c1cncc(Nc2cc3c(cn2)CN(Cc2c[nH]c4ccccc24)CCN3)c1	Luciferase inh inconclusive, 3T3 cytotox inconclusive, HEK cytotox 112µM
CC(C)C[C@@H]1N[C@H](C(=O)NCc2ccc(C(F)(F)F)cc2)Cc2c[nH]c3cccc1c23	3T3 cytotox 28.2µM, HEK cytotox 31.6µM
Cc1noc([C@@H]2CC(F)(F)CN2C(=O)c2ccoc2C)n1	none
Cc1cc(C2CCCN2C(=O)c2ccc(-c3ccccc3Cl)o2)no1 (stereo not given)	Luciferase inh inconclusive, 3T3 cytotox inconclusive, HEK cytotox 45µM
Cc1c(CN2CCCC(C(=O)Nc3cccc(-c4cc5ccccc5[nH]4)c3)C2)cnn1C (stereo not given)	3T3 cytotox 8.9µM, HEK cytotox 20µM
CC(=O)Nc1cccc2ccc(OCc3nnc(C(=O)N4CCC[C@@H]4c4ccc(Br)cc4)n3Cc3ccccc3)cc12	3T3 cytotox inconclusive, HEK cytotox inconclusive
O=C1CC2(CCN(C(=O)C3CCCN(C(=O)NC4CCCC4)C3)CC2)Oc2ccccc2N1 (stereo not given)	HEK cytotox inconclusive (no result: Luciferase inh, hNpr1 antagonist)
Cc1ccc(CN2CCC3(CC2)COc2ccccc2C(=O)N3)cc1	3T3 cytotox inconclusive, HEK cytotox 28µM
COc1cccc(C(=O)N2CCN(c3nccc(Nc4ccccc4Cl)n3)CC2)c1	3T3 cytotox inconclusive, HEK cytotox 35µM (no result: Luciferase inh, hNpr1 antagonist)
COc1ccc(OCC2(C)COc3ccc(C(=O)NCc4ccco4)cc3N2)cc1 (stereo not given)	3T3 cytotox inconclusive, HEK cytotox inconclusive, hNpr1 antagonist inconclusive
O=S(=O)(NCCc1noc(-c2ccccc2)n1)c1ccc(Cl)cc1	3T3 cytotox 28µM, HEK cytotox 40µM, hNpr1 antagonist inconclusive
O=C(NC[C@H]1OC[C@@H](N(Cc2cccs2)Cc2cccs2)[C@@H]1O)c1ccccc1	3T3 cytotox inconclusive, HEK cytotox inconclusive
